Only a selection was taken, and hits are over-represented in it overall.
ST2 IL33 inh: IL1RL1 inhibition; AID 1259354; hit rate 2.3% among 78,000; inhibition, % for hits at 17 µM; AlphaLISA ST2-Fc/biotin-IL-33 interaction, 1 h; in the data active = inhibition above about 30%
The depositor's hits bear a star; i = inactive; ! = not confirmed by another sample.

SMILES	ST2 IL33 inh
O=S(=O)(Cc1ccccc1)c1ccc(Cl)cc1	i
CC(C)(CC(=O)O)CC(=O)N1Cc2[nH]cnc2C[C@H]1c1nc(-c2ccc3c(c2)OCO3)no1	i
Cc1ccccc1Nc1nc(C2(C)CC3(CC(C)(C)OC3=O)C(=O)O2)cs1 (stereo not drawn)	i
O=C(NC1CCCCCCC1)C1CCCN1S(=O)(=O)c1cccc2nsnc12 (stereo not drawn)	33%*
Cn1c(=O)[nH]c(=O)c2c1nc(NCc1ccccc1)n2Cc1ccc(Cl)cc1	i
Cc1cc(C)c(NC(=O)COc2ccc(C)c(C)c2)c(C)c1	i
COc1ccc(C(=O)N2CCCC2)c(OC2CCN(C(=O)CSC)CC2)c1	i
N#C/C(=C\c1ccc([N+](=O)[O-])cc1)c1nc(-c2ccc3c(c2)OCO3)cs1	i
COc1ccc(/C=C/c2nc(-c3ccccc3O)n(-c3ccccc3)n2)cc1OC	36%*
Cc1csc(SCC(=O)NC2CCCc3c2cnn3-c2cccc(C)c2C)n1 (stereo not drawn)	i
CC1=C[C@@H](CNC(=O)c2ccncc2)[C@H](C(C)C)C[C@H]1CC(=O)NCc1ccc(C#N)cc1	i
COc1ccc(Cc2c(O)nc3n(c2=O)CCCS3)cc1	i
CCCCN(C)Cc1ccc([N+](=O)[O-])cc1	i
COc1ccc2cc3cc(C(=O)NCCCN4CCCCCC4)oc3nc2c1	31%*!
O=[N+]([O-])c1ccccc1CN1CCN(c2ccccn2)CC1	i
Cc1c(C)n(CC(O)CNC2CCCCC2)c2ccccc12 (stereo not drawn)	i
Cc1ccc(CN2CCCN(S(=O)(=O)c3ccc(Br)s3)CC2)cc1	35%*
CC(=O)c1ccc(NC(=O)c2cc(C)on2)cc1	i
CCOC(=O)c1cc2c(ccc3oc4c(c32)CCCC4)oc1=O	i
CC(=O)c1ccccc1NC(=O)CCCn1nc(C)c([N+](=O)[O-])c1C	i
O=C1N=c2ccc(Br)cc2=C1c1sc(Nc2cccc(C(F)(F)F)c2)nc1O	i
CC1=CCC(C(=O)O)(C(=O)n2nc(C)cc2C)C(c2ccc(Br)cc2)C1 (stereo not drawn)	i
COc1ccc(N=Cc2cccc(OC)c2O)c(OC)c1	i
CCn1cc(C(=O)NCCC2=CCCCC2)c2cc(OC)c(OC)cc2c1=O	i
CCCCOC(=O)c1ccc(NC(=O)c2cnc3scc(C)n3c2=O)cc1	i
SMILES	ST2 IL33 inh
CN(C)c1ccc(C2C3=C(CC(C)(C)CC3=O)Nc3ccccc3N2C(=O)c2ccccc2)cc1 (stereo not drawn)	i
O=[N+]([O-])c1ccccc1S(=O)(=O)Nc1cccc(C(F)(F)F)c1	i
Cc1ccccc1-c1nc2cc(NC(=O)CC(C)C)ccc2o1	i
O=C(CCS(=O)(=O)c1cccc2nsnc12)Nc1ccc(F)cc1Cl	i
CC(=O)C(C)n1c(CN2CCN(c3cc(Cl)ccc3C)CC2)nc2c1c(=O)[nH]c(=O)n2C (stereo not drawn)	i
Cc1ccc(C(=O)n2nc(C)c(Sc3ccccc3)c2C)cc1	i
COc1ccccc1N1CCN(c2ccc([N+](=O)[O-])c3cccnc23)CC1	31%*
OCCCn1c(-c2ccc(F)cc2)csc1=Nc1ccc(Cl)cc1	46%*
O=C(/C=C(/c1ccccc1)N1CCOCC1)c1ccc([N+](=O)[O-])cc1	39%*
Cn1nc(C2CCN(C(=O)CCn3ccnc3)CC2)n(-c2ccccc2)c1=O	i
COc1cc([N+](=O)[O-])cc(CN2CCN(c3cc(C)ccc3C)CC2)c1O	41%*
CC(=O)Nc1ccc(N[C@@H]2O[C@@H](C)[C@H](O)[C@@H](O)[C@H]2O)cc1	i
O=C(c1cccc(F)c1)N1CCN=C1SCc1ccccc1F	i
O=C1CC(NS(=O)(=O)N2CCCCC2)CN1CCCc1ccccc1 (stereo not drawn)	i
Cc1cc(NC(=O)c2cc(-c3ccc(Cl)c(Cl)c3)on2)no1	i
Oc1oc(-c2ccc(Br)cc2)nc1C=Nc1ccccc1Cl	i
CSc1nc2nc3c(cc2c(=O)n1-c1ccccc1C)COC(C)(C)C3	i
c1ccc(CCCN2CCOCC2)cc1	i
N#CSCc1ccc([N+](=O)[O-])cc1	i
O=C(O)CC1(c2ccccc2)C(=O)c2ccccc2C1=O	i
CN(C)c1ccc(C(O)(c2ccc(N(C)C)cc2)c2ccc(N(C)C)cc2)cc1	97%*
COc1ccc(C(=O)NC[C@H]2O[C@@H](CO)[C@@H](O)[C@H]2N2CCN(c3cccc(C(F)(F)F)c3)CC2)cc1	i
CC1CCCC(NC(=O)c2cc3cc4ccc(Cl)cc4nc3o2)C1C (stereo not drawn)	30%*
COc1ccc(/C=C2/C(=O)N(c3ccc(Cl)c(Cl)c3)N=C2C)cc1OC	65%*
Cc1nc2n(n1)C(c1ccccc1)C=C(c1ccccc1)N2 (stereo not drawn)	i
SMILES	ST2 IL33 inh
Cc1cc(NS(=O)(=O)c2ccc3c(c2)c(=O)n(C)c(=O)n3C)ccc1Br	i
CN(C)C(=O)[C@@]12CC[C@](C)(C(=O)O1)C2(C)C	i
O=C(Cn1cnc2c(oc3ccccc32)c1=O)Nc1ccccc1	i
CC(=O)Nc1ccc2cccc(O)c2n1	i
CCOc1cccc2sc(N3CCCCC3)nc12	i
COc1ccc(NC(=O)N2CC[C@H]3CC(=O)N(CCN4CCNC4=O)CC[C@H]3C2)cc1	53%*
Cc1ccc(Cl)cc1NC(=O)c1ccc([N+](=O)[O-])c(C)c1	i
CCCn1c(CNC(=O)COC)nc2ccccc21	i
